The record followed here is PubChem BioAssay (EPA / NIEHS).

Usually AC50 stands for the concentration at which the activity in the assay is half-maximal.

Read-out in assay [1]: Interleukin-1 alpha (IL1a), IL1A (gene 3552)
The experiment in a line: BSK_LPS_IL1a: BioMAP Diversity Plus: LPS Assay for Interleukin-1 alpha (IL1a) Biomarker Activity (AID 2283080). As to conditions: primary human HUVEC with PBMC; actives raise or lower the signal. The method in brief: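 Measured: IL-1 alpha via ELISA at 24 h in LPS-activated human umbilical vein endothelium–PBMC co-culture. Baseline: DMSO, bidirectional fitting.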

The nature of assay [2]: BSK_LPS_PGE2: BioMAP Diversity Plus: LPS Assay for Prostaglandin E2 (PGE2) Biomarker Activity (AID 2283082). As to conditions: primary human HUVEC with PBMC; actives raise or lower the signal. The method in brief:
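Endpoint derived from bidirectional curve fitting versus DMSO of ELISA-measured PGE2 in LPS-stimulated human primary vascular co-culture (HUVEC with PBMC) harvested at 24 h.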

Read-out in assay [3]: Macrophage colony-stimulating factor (MCSF), CSF1 (gene 1435)
Description: BSK_LPS_MCSF: BioMAP Diversity Plus: LPS Assay for Macrophage colony-stimulating factor (MCSF) Biomarker Activity (AID 2283083). As to conditions: primary human HUVEC with PBMC; actives raise or lower the signal. A digest of the protocol: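 Compound is added to a human vascular primary co-culture of umbilical vein endothelium and blood mononuclear cells. After 24 h, M-CSF is quantified by ELISA. Signal changes are fitted in both directions against DMSO.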

Read-out in assay [4]: Tissue Factor, F3 (gene 2152)
Description: BSK_LPS_TissueFactor: BioMAP Diversity Plus: LPS Assay for Tissue Factor Biomarker Activity (AID 2283084). As to conditions: primary human HUVEC with PBMC; actives raise or lower the signal. The method in brief: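 In this co-culture system of umbilical vein endothelium with PBMC, stimulated with LPS, cell-surface CD142 is detected by ELISA at 24 h. Endpoint values derive from bidirectional fitting, DMSO serving as baseline.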

Read-out in assay [5]: Tumor necrosis factor (Homo sapiens) (UniProt P01375)
The experiment in a line: BSK_LPS_TNFa: BioMAP Diversity Plus: LPS Assay for Tumour Necrosis Factor alpha (TNFa) Biomarker Activity (AID 2283085). As to conditions: primary human HUVEC with PBMC; actives raise or lower the signal. A digest of the protocol:
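Primary human vascular co-culture of HUVEC and PBMC; TNFa ELISA 24 h after treatment, analysed as increase or decrease relative to DMSO control.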

Read-out in assay [6]: Vascular cell adhesion molecule 1 (VCAM1), VCAM1 (gene 7412)
Description: BSK_LPS_VCAM1: BioMAP Diversity Plus: LPS Assay for Vascular cell adhesion molecule 1 (VCAM1) Biomarker Activity (AID 2283086). As to conditions: primary human HUVEC with PBMC; actives raise or lower the signal. The method in brief:
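Primary human vascular co-culture (umbilical vein endothelium plus PBMC) stimulated with LPS received chemical; 24 h later VCAM-1 was read by ELISA. Overt cytotoxicity was assessed by sulforhodamine B staining of parallel cultures at the same time point.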

Read-out in assay [7]: CD38, CD38 (gene 952)
The experiment in a line: BSK_SAg_CD38: BioMAP Diversity Plus: SAg Assay for CD38 Biomarker Activity (AID 2283087). As to conditions: primary human HUVEC with PBMC; actives raise or lower the signal. A digest of the protocol: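 Fluorescence ELISA of cell-surface CD38 served as the read-out, with either increase or decrease fitted against DMSO controls. Cells were a human umbilical vein endothelium plus PBMC co-culture under SEB/TSST-1 stimulation, measured 24 h after dosing.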

Read-out in assay [8]: CD40, CD40 (gene 958)
Description: BSK_SAg_CD40: BioMAP Diversity Plus: SAg Assay for CD40 Biomarker Activity (AID 2283088). As to conditions: primary human HUVEC with PBMC; actives raise or lower the signal. The method in brief:
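Fluorescence ELISA read-out of CD40 from umbilical vein endothelium plus peripheral blood mononuclear cells, sampled 24 h after dosing. Values come from bidirectional curve fitting with DMSO as baseline.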

Read-out in assay [9]: CD69, CD69 (gene 969)
The experiment in a line: BSK_SAg_CD69: BioMAP Diversity Plus: SAg Assay for CD69 Biomarker Activity (AID 2283089).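 As to AC50: cell surface CD69 protein quantified by ELISA with fluorescence detection.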 As to conditions: primary human HUVEC with PBMC; actives raise or lower the signal. The method in brief: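 HUVEC co-cultured with PBMC were dosed with chemical, and CD69 was measured by ELISA with fluorescence read-out 24 h later. Bidirectional curve fitting used DMSO as negative control and activity baseline.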

Read-out in assay [10]: Monocyte Chemoattractant Protein-1 (MCP1), CCL2 (gene 6347)
Description: BSK_SAg_MCP1: BioMAP Diversity Plus: SAg Assay for Monocyte Chemoattractant Protein-1 (MCP1) Biomarker Activity (AID 2283090). As to conditions: primary human HUVEC with PBMC; actives raise or lower the signal. A digest of the protocol:
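MCP-1 levels in the endothelial–PBMC SAg co-culture were quantified by ELISA at 24 h post-dosing; both increases and decreases versus DMSO scored. Cytotoxicity monitored by SRB total protein in parallel cultures.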

Read-out in assay [11]: E-selectin (Homo sapiens) (UniProt P16581)
The experiment in a line: BSK_SAg_Eselectin: BioMAP Diversity Plus: SAg Assay for Eselectin Biomarker Activity (AID 2283091). As to conditions: primary human HUVEC with PBMC; actives raise or lower the signal. A digest of the protocol:
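Primary human endothelial cells and peripheral blood mononuclear cells were co-cultured and exposed to chemical for 24 hours. E-selectin levels were then quantified by ELISA, with bidirectional curve fitting normalised to DMSO controls.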

Read-out in assay [12]: Monokine induced gamma interferon (MIG), CXCL9 (gene 4283)
The experiment in a line: BSK_SAg_MIG: BioMAP Diversity Plus: SAg Assay for Monokine induced gamma interferon (MIG) Biomarker Activity (AID 2283092). As to conditions: primary human HUVEC with PBMC; actives raise or lower the signal. A digest of the protocol:
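HUVEC plus human PBMC co-culture, chemicals dosed and MIG (CXCL9) quantified by ELISA at 24 h. Bidirectional curve fitting against DMSO as negative control and baseline, so both gain and loss of signal count as activity.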

The nature of assay [13]: BSK_SAg_PBMCCytotoxicity: PBMC Cytotoxicity Assessment in the BioMAP Diversity Plus: SAg Assay (AID 2283093).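 Also: PBMC viability measured as Alamar Blue reduction fluorescence at 546/580 nm; fitted both ways against DMSO so a hit may be loss or gain of signal.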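 As to AC50: PBMC superantigen activated with SEB plus TSST-1 one hour after compound addition.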 As to conditions: primary human HUVEC with PBMC. A digest of the protocol:
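Compound added to 75,000 PBMC/well for 1 h; SEB and TSST-1 then added at 20 ng/mL final each; 90 h incubation; Alamar Blue 6 h; read 546/580 nm ex/em. Activity fitted bidirectionally relative to DMSO baseline.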

Read-out in assay [14]: Interleukin-8 (IL8), CXCL8 (gene 3576)
Description: BSK_SAg_IL8: BioMAP Diversity Plus: SAg Assay for Interleukin-8 (IL8) Biomarker Activity (AID 2283094). As to conditions: primary human HUVEC with PBMC; actives raise or lower the signal. The method in brief:
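In this co-culture of human umbilical vein endothelium with peripheral blood mononuclear cells, IL-8 is assayed by ELISA at 24 h. DMSO serves as baseline for bidirectional curve fitting.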

Assay [15] can be described thus: BSK_SAg_Proliferation: Cell Proliferation Assessment in the BioMAP Diversity Plus: SAg Assay (AID 2283095).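 Also: relative cell number as total protein by SRB absorbance in sub-confluent culture.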 As to conditions: primary human HUVEC with PBMC. A digest of the protocol: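 Readout is SRB-stained protein (560 nm) in a primary human HUVEC and PBMC co-culture; sub-confluent cultures are read at 96 h. Activity is fitted bidirectionally using DMSO as baseline.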

The nature of assay [16]: BSK_SAg_SRB: Viability Assessment in the BioMAP Diversity Plus: SAg Assay (AID 2283096).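 Also: cells read one day after compound addition; hits may be either gain or loss of signal compared with DMSO.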 As to conditions: primary human HUVEC with PBMC. A digest of the protocol: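 Total protein by sulforhodamine B staining, 24 h after dosing, in HUVEC–PBMC co-culture; DMSO-referenced bidirectional fitting.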
In assay [17] the target is human CYP19A1, CYP19A1 (gene 1588) (UniProt P11511). The experiment in a line: NVS_ADME_hCYP19A1: NovaScreen (NVS) CYP450-related Enzyme Activity (ADME) Assay for human CYP19A1 (AID 2283098; active = hit-call score of the fitted dose curve at least 0.9, where 1 is the maximum;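 as to AC50: potency for inhibitors seen as loss of fluorescent enzyme signal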). A digest of the protocol: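 Biochem, cell-free; recombinant enzyme + specific substrate; fluorescence intensity at 0.5 h post-dose; 10 uM duplicate primary, conc. series for actives; acetonitrile = negative control/baseline; positive and negative controls on every plate.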
human CYP19A1, CYP19A1 (gene 1588), sequence (P11511 whole entry, looked up): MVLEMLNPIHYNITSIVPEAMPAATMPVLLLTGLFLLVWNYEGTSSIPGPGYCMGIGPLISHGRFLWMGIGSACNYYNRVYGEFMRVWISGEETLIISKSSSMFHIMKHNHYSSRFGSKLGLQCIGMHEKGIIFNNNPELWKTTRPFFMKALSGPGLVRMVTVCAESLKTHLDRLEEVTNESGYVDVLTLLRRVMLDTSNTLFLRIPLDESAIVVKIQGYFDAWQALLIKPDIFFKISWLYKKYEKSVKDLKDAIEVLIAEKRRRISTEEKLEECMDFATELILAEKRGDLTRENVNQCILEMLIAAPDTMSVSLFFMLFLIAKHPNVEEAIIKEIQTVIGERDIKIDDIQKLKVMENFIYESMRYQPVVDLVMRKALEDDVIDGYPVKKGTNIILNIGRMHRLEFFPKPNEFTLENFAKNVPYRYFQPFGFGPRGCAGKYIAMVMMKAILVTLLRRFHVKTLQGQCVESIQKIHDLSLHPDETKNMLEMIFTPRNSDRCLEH

The target of assay [18] is human CYP2A6, CYP2A6 (gene 1548) (UniProt P11509). Description: NVS_ADME_hCYP2A6: NovaScreen (NVS) CYP450-related Enzyme Activity (ADME) Assay for human CYP2A6 (AID 2283099; active = hit-call score of the fitted dose curve at least 0.9, where 1 is the maximum). The method in brief:
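Recombinant human CYP2A6 from insect cells was incubated with chemical for 0.5 h and activity read by fluorescence. Single-concentration duplicates at 10 uM preceded concentration-response testing to 20 uM, with activity referenced to acetonitrile.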

The target in assay [19] is human CYP1A1, CYP1A1 (gene 1543) (UniProt P04798). The experiment in a line: NVS_ADME_hCYP1A1: NovaScreen (NVS) CYP450-related Enzyme Activity (ADME) Assay for human CYP1A1 (AID 2283100; active = hit-call score of the fitted dose curve at least 0.9, where 1 is the maximum). The method in brief: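 Compounds first went through duplicate single-concentration testing at 10 uM against purified CYP1A1. Those passing a threshold such as 30% inhibition entered singleton dose-response, highest concentration 20 uM. Signal was fluorescence measured after 1 hour.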
human CYP1A1, CYP1A1 (gene 1543), sequence (P04798 whole entry, looked up): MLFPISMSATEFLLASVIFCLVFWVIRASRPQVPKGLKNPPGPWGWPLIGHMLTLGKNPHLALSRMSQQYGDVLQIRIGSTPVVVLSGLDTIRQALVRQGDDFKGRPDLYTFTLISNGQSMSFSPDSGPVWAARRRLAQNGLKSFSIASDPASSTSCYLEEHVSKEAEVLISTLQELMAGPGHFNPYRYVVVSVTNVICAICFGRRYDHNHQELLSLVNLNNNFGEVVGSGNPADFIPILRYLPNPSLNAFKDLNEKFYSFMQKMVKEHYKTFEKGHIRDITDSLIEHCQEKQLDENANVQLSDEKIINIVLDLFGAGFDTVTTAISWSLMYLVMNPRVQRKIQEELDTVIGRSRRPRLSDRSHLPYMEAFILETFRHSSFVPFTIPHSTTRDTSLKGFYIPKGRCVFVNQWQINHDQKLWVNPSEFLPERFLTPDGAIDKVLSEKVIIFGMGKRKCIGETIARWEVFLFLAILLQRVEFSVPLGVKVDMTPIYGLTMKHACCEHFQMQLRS

Records with an inconclusive call do not appear. The source made the active and inactive calls. The calls were made as follows, unless noted: active = hit-call score of the fitted dose curve at least 0.9, where 1 is the maximum; inactive = score below 0.9.

Tumor necrosis factor (Homo sapiens), sequence (P01375 whole entry, looked up): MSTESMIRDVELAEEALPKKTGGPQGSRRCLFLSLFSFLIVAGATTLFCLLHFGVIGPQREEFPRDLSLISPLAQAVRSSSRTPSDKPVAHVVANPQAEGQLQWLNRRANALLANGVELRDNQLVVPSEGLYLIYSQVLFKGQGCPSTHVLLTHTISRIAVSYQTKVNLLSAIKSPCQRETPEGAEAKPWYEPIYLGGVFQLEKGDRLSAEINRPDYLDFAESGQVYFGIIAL
E-selectin (Homo sapiens), sequence (P16581 whole entry, looked up): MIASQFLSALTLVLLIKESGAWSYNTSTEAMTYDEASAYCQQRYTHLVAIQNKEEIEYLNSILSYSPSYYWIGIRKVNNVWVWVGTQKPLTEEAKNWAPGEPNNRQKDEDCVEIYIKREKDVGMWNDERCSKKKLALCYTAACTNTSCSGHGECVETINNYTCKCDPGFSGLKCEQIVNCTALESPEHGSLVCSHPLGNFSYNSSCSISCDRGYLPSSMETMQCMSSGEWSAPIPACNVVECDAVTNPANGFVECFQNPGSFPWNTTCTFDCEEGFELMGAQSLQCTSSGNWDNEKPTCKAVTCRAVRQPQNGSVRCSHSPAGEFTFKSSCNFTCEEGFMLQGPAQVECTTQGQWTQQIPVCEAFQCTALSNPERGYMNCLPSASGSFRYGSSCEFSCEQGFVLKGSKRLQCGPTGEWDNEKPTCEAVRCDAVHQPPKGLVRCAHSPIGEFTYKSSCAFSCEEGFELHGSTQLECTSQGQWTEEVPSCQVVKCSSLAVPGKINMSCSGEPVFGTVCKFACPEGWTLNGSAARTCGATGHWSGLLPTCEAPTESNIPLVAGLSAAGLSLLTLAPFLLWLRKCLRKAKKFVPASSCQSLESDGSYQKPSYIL
human CYP2A6, CYP2A6 (gene 1548), sequence (P11509 whole entry, looked up): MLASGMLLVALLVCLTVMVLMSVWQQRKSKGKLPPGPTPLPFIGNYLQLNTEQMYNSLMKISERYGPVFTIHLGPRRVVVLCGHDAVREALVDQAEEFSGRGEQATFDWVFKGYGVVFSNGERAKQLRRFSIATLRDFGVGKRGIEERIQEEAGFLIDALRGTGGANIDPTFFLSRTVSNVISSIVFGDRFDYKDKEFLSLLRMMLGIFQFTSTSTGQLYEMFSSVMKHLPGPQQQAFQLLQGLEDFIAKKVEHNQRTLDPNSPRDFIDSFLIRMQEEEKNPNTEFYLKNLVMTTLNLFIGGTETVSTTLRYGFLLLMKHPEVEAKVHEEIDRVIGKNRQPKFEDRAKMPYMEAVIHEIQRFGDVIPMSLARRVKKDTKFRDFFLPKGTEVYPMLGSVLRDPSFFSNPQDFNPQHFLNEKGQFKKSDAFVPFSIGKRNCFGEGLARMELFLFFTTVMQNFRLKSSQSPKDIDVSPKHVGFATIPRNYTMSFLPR

Take `CC(C)=CC1C(C(=O)OCc2coc(Cc3ccccc3)c2)C1(C)C` (stereo not given): the outcome in assay [1], in assay [2], in [3], in [4], in [5] and in assay [6] was inactive. The result in [7], in [8], in [12] and in [16] was inactive. Also, the AC50 in assay [9] is 11.4 µM (active); in [10] it was 20 µM (active); in [11], 16.6 µM (active); in [13], 5.08 µM (active); in [14] it was 12.7 µM (active); in assay [15] it was 15.7 µM (active). Moreover, in [17], the AC50 was 0.444 µM (active).
With `COC(=O)NC(=S)Nc1ccccc1NC(=S)NC(=O)OC`, the outcome in [1], in [2], in [4], in assay [5], in assay [6] and in assay [8] was inactive. For the same compound, the result in assay [9], in assay [10], in [12] and in [16] was inactive. In addition, the AC50 is 22.8 µM (active) in assay [3]; 28.4 µM (active) in [7]; 15.1 µM (active) in [11]; 14 µM (active) in [13]; 25.1 µM (active) in assay [14]; 19.2 µM (active) in assay [15].
As for `COP(=S)(OC)Oc1ccc([N+](=O)[O-])c(C)c1`, the outcome in assay [1], in assay [2], in [4], in [5], in assay [7] and in [10] was inactive. The result in assay [12], in [13], in [16] and in [17] was inactive. For the same compound, the AC50 in assay [3] is 20 µM (active); in assay [6], 31.5 µM (active); in assay [8], 7.6 µM (active); in [9], 37 µM (active); in assay [11], 29.6 µM (active); in assay [14], 29.6 µM (active). The AC50 was 24.9 µM (active) in [15] and 1.98 µM (active) in [18].
Consider `O=P(O)(O)CCCl`, for which the outcome in [1], in [2], in [3], in [4], in assay [5] and in [6] was inactive. The result in assay [7], in [8], in assay [9], in assay [10], in assay [11] and in assay [12] was inactive. The outcome in assay [13], in [14], in assay [15] and in assay [16] was inactive.
Regarding `CCC(C)n1c(=O)[nH]c(C)c(Br)c1=O` (stereo not given), the outcome in assay [1], in assay [2], in assay [3], in [4], in [6] and in assay [7] was inactive. Moreover, the outcome in [8], in [9], in [10], in assay [11], in assay [12] and in assay [13] was inactive. The outcome in assay [14], in assay [15] and in assay [16] was inactive. In addition, in assay [5], the AC50 was 10.5 µM (active).
In the case of `CCOP(=O)(OCC)Oc1nc(Cl)c(Cl)cc1Cl`, the outcome in assay [1], in [2], in [3], in assay [4], in assay [11] and in assay [12] was inactive. Moreover, the result in assay [13] and in assay [14] was inactive. In addition, the AC50 is 35.9 µM (active) in assay [5]; 16.7 µM (active) in [6]; 29.6 µM (active) in assay [7]; 20 µM (active) in assay [8]; 23.1 µM (active) in assay [9]; 23.9 µM (active) in assay [10]. The AC50 in assay [15] is 17.1 µM (active); in assay [16] it was 20 µM (active); in assay [19] it was 7.46 µM (active).
